# Assay results reported in PubChem BioAssay (NCI).
# This is part of a sample that, as a whole, favours compounds with a hit. Of some 83,000 tested, about 20% had one in any assay.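 The test compound was applied at a single concentration to cells in 96-well plates for 48 hours, and percent growth was recorded.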 Unmarked numbers belong to inactive results. Calls of active or inactive are those of the source. How the source made its calls: active means growth percent below 10; inactive means the rest.
# Tests used:
# Assay in all cases: NCI-60 one-dose screen, 48 h (100 = growth as untreated, 0 = no growth, -100 = all killed)
# [1] = system: HCT-15 colon; details: 10 µM unless noted
# [2] = system: HT29 colon; details: 10 µM unless noted
# [3] = system: SNB-75 CNS; details: 10 µM unless noted
# [4] = system: SNB-19 CNS; details: 10 µM unless noted
# [5] = system: U251 CNS; details: 10 µM unless noted
# [6] = system: PC-3 prostate; details: 10 µM unless noted
# [7] = system: SK-MEL-5 melanoma; details: 10 µM unless noted
# [8] = system: UACC-62 melanoma; details: 10 µM unless noted
# [9] = system: LOX IMVI melanoma; details: 10 µM
# [10] = system: SK-MEL-28 melanoma; details: 10 µM unless noted
SMILES,growth [1],growth [2],growth [3],growth [4],growth [5],growth [6],growth [7],growth [8],growth [9],growth [10]
Oc1ccc(Nc2ccc3ccccc3c2)cc1,54.7%,95.8%,63.2%,75.5%,67.5%,39.2%,44.7%,18%,40.9%,90.3%
COc1ccc2c(c1)c(CC(=O)O)c(C)n2C(=O)c1ccc(Cl)cc1,104%,111%,84.7%,110%,90.3%,104%,93.6%,95.5%,90.9%,97.3%
CC(CSc1n[nH]c(=S)s1)c1ccccc1 (centres undefined),110%,126%,85.1%,102%,107%,102%,103%,108%,97.6%,116%
O=C(/C=C/c1ccccc1)c1ccccc1O,67.3%,84.5%,63.7%,80.1%,61.1%,92.9%,94.9%,85.8%,34.9%,93.9%
COc1ccc(C(OCC2OC(n3ccc(NC(=O)c4ccccc4)nc3=O)C(O)C2O)(c2ccccc2)c2ccccc2)cc1 (centres undefined),20.6%,8.51% (active),34.1%,54.7%,33.1%,22.9%,24.2%,43.9%,46.6%,55.9%
O=C(/C(Cl)=N/O)c1ccc(-c2ccccc2)cc1,94.5%,80.1%,113%,105%,96.1%,98.6%,98.7%,97.9%,-41.5% (active),110%
[Cl-].[Rh+3].c1ccc(-c2ccnc3c2ccc2c(-c4ccccc4)ccnc23)cc1.c1ccc(-c2ccnc3c2ccc2c(-c4ccccc4)ccnc23)cc1.c1ccc(-c2ccnc3c2ccc2c(-c4ccccc4)ccnc23)cc1,106%,99%,102%,57.5%,30.8%,75.5%,-38.1% (active),97.7%,88.7%,
N#CC(I)CS(=O)(=O)c1ccccc1 (centres undefined),64.2%,50.9%,95.5%,94.8%,91.2%,90.8%,97.5%,84.4%,70.8%,97%
COc1ccc(NC(=O)/C(=C/N2C(=O)/C(=C/c3ccc(OC)c(OC)c3)NC2=S)C(C)=O)cc1,80.1%,92.8%,38.1%,73%,57.3%,62.4%,68.9%,53.9%,58.9%,77.2%
CN=C(N)N/N=C(\c1ccccc1)c1ccc(Br)cc1,12.4%,-7.67% (active),9.3% (active),62.2%,-9.13% (active),12.6%,-36.7% (active),33.8%,0.411% (active),48%
COC(=O)c1cc([N+](=O)[O-])cc([N+](=O)[O-])c1Cl,-4.09% (active),-85.2% (active),90.4%,104%,9.52% (active),97%,107%,90.6%,57.7%,108%
CC1(C)OCC(COC(c2ccccc2)(c2ccccc2)c2ccccc2)O1 (centres undefined),100%,91.9%,89.3%,100%,95.3%,89.2%,105%,99.3%,89.1%,103%
CC(C)=C1C=C2CC[C@@H]3[C@](C)(CCC[C@@]3(C)C(=O)O)[C@H]2CC1,98%,108%,93.4%,98.1%,96.2%,97.3%,96.8%,102%,85.5%,107%
Cc1ccccc1NC(=O)Cc1csc2[n+]1C(=O)/C(=C/c1ccc([N+](=O)[O-])cc1)S2,100%,113%,80.9%,102%,92.2%,85.9%,94.3%,88.2%,86.6%,95.8%
COC(=O)Nc1nc2ccc(C3(c4ccc(F)cc4)OCCO3)cc2[nH]1,25.9%,0.785% (active),10.3%,89.1%,13.9%,14.8%,21.2%,53.3%,45.2%,48.1%
CC1=CC(=NC(=O)CBr)C=C/C1=N\S(=O)(=O)c1ccccc1,36.6%,39.9%,67.6%,98.2%,67.3%,77.5%,57.1%,66.7%,9.2% (active),73.1%
O=C1c2ccccc2C(=O)c2c(O)c(Cl)cc(O)c21,81.9%,39%,96%,93.1%,38%,77%,108%,81.3%,50.9%,103%
Cc1cc(C)c([I+]c2c(C)cc(C)cc2C)c(C)c1,25.7%,-10.5% (active),-60% (active),-78.3% (active),-88.7% (active),-16.7% (active),-96.8% (active),-92.6% (active),-89.2% (active),-61.4% (active)
Cc1ccc(N2C(=O)C=CC2=O)cc1,114%,96.3%,89.6%,95.4%,102%,97.4%,91.2%,104%,97.7%,112%
CC12CCC(O)CC1=CCC1C2CCC2(C)C3=NN=CC3CC12 (centres undefined),95.1%,99%,93.7%,103%,101%,103%,96.4%,92.5%,100%,103%
COc1cc2c(c(OC)c1OC)-c1ccc(NCc3ccccc3)c(=O)cc1[C@@H](NC(C)=O)CC2,11.5%,-8.12% (active),32.9%,64.2%,19%,21.8%,-25% (active),24.9%,21.2%,42.2%
CCOC(=O)c1[nH]c(C#N)c(C(=O)OCC)c1C,92.2%,103%,96.9%,106%,99.1%,102%,102%,91.2%,107%,112%
CCOC(=O)/C(=C\c1ccc2ccccc2c1)P(=O)(OCC)OCC,2.93% (active),3.89% (active),35.2%,41.8%,38.2%,58.5%,44.4%,9.26% (active),-55.6% (active),18.7%
Oc1ccccc1N=Cc1ccccc1,58.5%,102%,132%,93.7%,89.9%,36.5%,65.2%,98.8%,54.7%,119%
Oc1ccc2ccccc2c1N=Nc1nccs1,24%,34.7%,43.3%,74.2%,4.79% (active),35.4%,74.7%,0.0083% (active),5.25% (active),38.1%
O=C(Nc1ccc(Cl)c(Cl)c1)Nc1ccccc1O,78.5%,112%,67%,85.8%,85.7%,38.1%,74.5%,42.8%,70.4%,107%
Nc1ccc(C(=O)/C=C/c2ccccc2)cc1,87%,96.5%,104%,91.3%,91.8%,74.1%,102%,97%,84.9%,113%
CC/C(=C(/CC)c1ccc(O)cc1)c1ccc(O)cc1,47.2%,71.5%,51.8%,72.7%,42.5%,75.4%,21.4%,42.4%,65.2%,60.1%
O=C(c1ccc(O)c(Br)c1)c1ccc(O)c(Br)c1,104%,114%,94.9%,94.3%,109%,101%,99.4%,97.1%,108%,110%
